# Laboratory results taken from PubChem BioAssay (NCATS).
# Active and inactive are the calls of the source. A call without a number means that no potency is given here. The call rests on the fitted dose curve; in most records, active means well fitted inhibition curve with a large enough effect; inconclusive means small, poorly fitted or top-dose-only effect; inactive means flat fitted curve, though single readings scatter.
# Molecular target: Luciferin 4-monooxygenase (Photinus pyralis) (UniProt P08659)
# Experiment: Primary firefly luciferase (FLuc) qHTS assay for identification of artifact compounds. (AID 1845220); further: nearly all actives have a fitted effect of over 60% in size
# Conditions: purified firefly luciferase, luminescence, 5 min; series mostly up to 54.1 µM
# In short: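 Cell-free, 1536-well qHTS. Buffer pH 7.6 with 0.01% Tween-20 and 0.05% BSA; 10 uM D-luciferin, 10 uM ATP; 10 nM P. pyralis luciferase; luminescence after 5 min.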
SMILES,Potency,"activity change, negative = inhibition"
COC1OC(OC)C(O)(CCC2(C)C(C)CCC3(C)C2CC(O)C(O)C32CO2)C1O (stereo unspecified),inactive,
CC(=O)O[C@@H]1C[C@@H](C)[C@](O)(CCC2=CC(=O)OC2)[C@@]2(C)CCCC(C)(C)C12 (stereo partly specified),inactive,
COc1cc(O)c2c(c1)C1(OC2=O)C(C)=CC(=O)C1O (stereo unspecified),inactive,
CC(O)/C=C/C1(O)C(C)C(O)C(O[C@@H]2O[C@H](CO)[C@@H](O)[C@H](O)[C@H]2O)CC1(C)C (stereo partly specified),inactive,
C/C(CO)=C1/CCC23COC(C2)C(O)(C(=O)O)CCC13 (stereo unspecified),inactive,
N[C@@H](CC(=O)Nc1ccc(Oc2cc(F)c(F)cc2Br)cc1)C(=O)O,inactive,
CC1=CC2=C(C)C(=O)C(C)(O)C(O)C2CO1 (stereo unspecified),inactive,
CC(C)c1ccc2c(c1)C(O)CC1C(C)(CO)CCCC21C (stereo unspecified),inactive,
CC1=C2C3OC(=O)C(C)C3(O)CCC2(C)CCC1 (stereo unspecified),inactive,
C=C1CCC2C(C)(C)CC(=O)CC2(C)C1CCC(C)CCO (stereo unspecified),inactive,
CC[C@@H]1[C@H]2CCCCN3C(=O)C[C@H]([C@@H]4[C@H]1OC(=O)[C@H]4C)[C@@H]23,inactive,
C=C1CCC2(C(=O)OC3OC(CO)C(O)C(O)C3O)CCC3(C)C(=CCC4C5(C)CCC(OC6OC(CO)C(OC7OC(C)C(O)C(O)C7O)C(OC7OCC(O)C(O)C7O)C6O)C(C)(C)C5CCC43C)C2C1 (stereo unspecified),,3.5% [at 11.6 µM] (inactive)
C[C@@H]1C[C@@H](O)[C@@]23CO[C@]2(CO)C[C@@H](O)CC3[C@@]12CC(c1ccoc1)OC2=O (stereo partly specified),inactive,
COc1cc(/C=C/C(=O)O[C@H]2[C@H](O)[C@@H](CO)O[C@@]2(CO)O[C@H]2O[C@H](CO)[C@@H](O)[C@H](O)[C@H]2O)cc(OC)c1O,inactive,
C=CCc1cc(OC)c(OC(C)C(O)c2ccc(O)c(OC)c2)c(OC)c1 (stereo unspecified),inactive,
COc1cc(C[C@@]2(O)CO[C@@H](c3ccc(O[C@@H]4O[C@H](CO)[C@@H](O)[C@H](O)[C@H]4O)c(OC)c3)[C@H]2CO)ccc1O,inactive,
O=C(OCC1=C[C@@H](O)[C@@H]2C=CO[C@@H](O[C@@H]3O[C@H](CO)[C@@H](O)[C@H](O)[C@H]3O)[C@H]12)c1ccc(O)cc1,inactive,
C=CC(C)(CC/C=C(\C)C(=O)OC)OC1OC(COC(=O)CC(C)(O)CC(=O)O)C(O)C(O)C1O (stereo unspecified),inactive,
COC(=O)C1=COC(OC2OC(CO)C(O)C(O)C2O)C2C(C)C(OC(C)=O)C(OC(=O)c3ccccc3)C12 (stereo unspecified),inactive,
C=C1CCC2C(C)(C)CCC[C@]2(C)[C@H]1CC/C(C)=C/C(=O)O (stereo partly specified),inactive,
CCNC(=O)C1CC(F)(c2ccc(CN3CCCC3)c(F)c2)C1 (stereo unspecified),inactive,
CCC(=O)N1CCc2cc(OC)c(O)cc2C1,inactive,
COc1cc(O[C@@H]2O[C@H](CO[C@H]3OC[C@](O)(CO)[C@H]3O)[C@@H](O)[C@H](O)[C@H]2O)cc(OC)c1O,inactive,
C/C=C(\C)C(=O)OCC1OC(OCC2OC(OC3(CO)OC(CO)C(O)C3O)C(O)C(O)C2O)C(O)C(O)C1O (stereo unspecified),inactive,
O=C(/C=C/c1ccc(O)cc1)O[C@@H]1C[C@@](O)(C(=O)O)C[C@@H](O)[C@@H]1O,inactive,
COc1cc([C@@H](O[C@@H]2O[C@H](CO)[C@@H](O)[C@H](O)[C@H]2O)[C@@H]2CO[C@H](c3ccc(O)c(OC)c3)[C@H]2CO)ccc1O,inactive,
